Here are results for 8 compounds from PubChem BioAssay (NCI).

Test systems include DU-145 prostate; K-562 leukemia; MALME-3M melanoma; MDA-MB-231 breast; RXF 393 renal; SF-268 CNS; SF-295 CNS; SF-539 CNS; UACC-257 melanoma; M14 melanoma; HCT-15 colon; HT29 colon; SNB-75 CNS; SNB-19 CNS; U251 CNS; PC-3 prostate; SK-MEL-5 melanoma; UACC-62 melanoma; LOX IMVI melanoma; SK-MEL-28 melanoma.
Common to all, as to assay: NCI-60 one-dose screen, 48 h (100 = growth as untreated, 0 = no growth, -100 = all killed)
Common to all, as to conditions: 10 µM unless noted

The panel holds about 83,000 compounds, 20% with a hit somewhere; the sample as a whole holds those more often.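 Treatment: one concentration, 48 hours, 96-well format. Scoring: percent growth, with anything below 10 considered active.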 Unmarked numbers belong to inactive results. Calls of active or inactive are those of the source.

For the compound `CCOC(=O)c1nn(C2CCCCO2)c2ccc(NC(=O)CSc3nc4ccccc4c(=O)[nH]3)cc12` (configuration not stated), the growth with DU-145 prostate was 102%; with K-562 leukemia it was 99.4%; in the test on MALME-3M melanoma it was 103%; in the test with MDA-MB-231 breast it was 79.9%; in the test on RXF 393 renal, 71.8%; in the test on SF-268 CNS it was 90.1%. Also, the growth in the test with SF-295 CNS is 97.6%; in the test on SF-539 CNS, 82.4%; in the test with UACC-257 melanoma, 102%; with M14 melanoma it was 100%; in the test on HCT-15 colon it was 99.5%; in the test with HT29 colon it was 125%. In addition, the growth in the test on SNB-75 CNS was 68.5%; in the test on SNB-19 CNS, 76.3%; in the test on U251 CNS it was 97.2%; with PC-3 prostate it was 105%; with SK-MEL-5 melanoma, 98.1%; in the test with UACC-62 melanoma, 94.5%. Moreover, the growth with LOX IMVI melanoma was 96.2%.
`NC(=O)CC1C=CCC1` (configuration not stated): the growth in the test on DU-145 prostate was 102%; with K-562 leukemia, 96%; in the test with MALME-3M melanoma, 97.8%; with MDA-MB-231 breast it was 102%; in the test with RXF 393 renal, 111%; in the test on SF-268 CNS it was 102%. In addition, the growth in the test on SF-295 CNS was 98.3%; in the test with SF-539 CNS it was 93.3%; with UACC-257 melanoma, 90.4%; with M14 melanoma, 102%; with HCT-15 colon it was 99.5%; in the test with HT29 colon it was 96.3%. The growth was 84.3% in the test with SNB-75 CNS; 104% in the test on SNB-19 CNS; 85.5% in the test with U251 CNS; 98.7% with PC-3 prostate; 99.5% in the test with SK-MEL-5 melanoma; 101% in the test on UACC-62 melanoma. Also, the growth in the test on LOX IMVI melanoma was 103%.
With `CCN(CC)CCCOc1ccc2c(c1)O/C(=C\c1cccc(OC)c1)C2=O`, the growth in the test with DU-145 prostate was 86.8%; in the test on K-562 leukemia it was 21.5%; in the test with MALME-3M melanoma, 90.5%; with MDA-MB-231 breast, 87.1%; with RXF 393 renal, 85.6%; in the test with SF-268 CNS it was 86.1%. Besides, the growth is 93.4% in the test on SF-295 CNS; 86.7% in the test with SF-539 CNS; 100% in the test with UACC-257 melanoma; 92.6% with M14 melanoma; 53.5% in the test with HCT-15 colon; 50.2% in the test on HT29 colon. Besides, the growth with SNB-75 CNS is 71.8%; with SNB-19 CNS, 92.6%; in the test with U251 CNS, 76.7%; in the test on PC-3 prostate, 94.6%; in the test on SK-MEL-5 melanoma, 91.2%; in the test with UACC-62 melanoma, 95.6%. Also, the growth in the test on LOX IMVI melanoma is 70.7%.
On to `COC(=O)c1cc(O)c2c(c1C(=O)OC)C[C@H]1[C@@H]3CC=C4C[C@@H](O)CC[C@]4(C)[C@H]3CC[C@]21C`, for which the growth in the test on DU-145 prostate was 79%; in the test on K-562 leukemia, 20%; in the test on MALME-3M melanoma, 28.3%; in the test with MDA-MB-231 breast, 2.21% (active); with RXF 393 renal, -60.6% (active); in the test with SF-268 CNS it was 66.8%. In addition, the growth in the test with SF-295 CNS is -14.5% (active); in the test with SF-539 CNS, 8.9% (active); in the test with UACC-257 melanoma it was 14.3%; with M14 melanoma, 11.6%; with HCT-15 colon, 24.6%; in the test with HT29 colon, 16.2%. The growth was 62.2% with SNB-75 CNS; 66.9% in the test with SNB-19 CNS; 37.5% with U251 CNS; 41.3% in the test with PC-3 prostate; 1.59% (active) in the test with SK-MEL-5 melanoma; 40.9% in the test on UACC-62 melanoma. Also, the growth in the test on LOX IMVI melanoma is 9.77% (active).
For `Cc1nn(-c2ccccc2)c(N2CCOCC2)c1-c1nc2ccc([N+](=O)[O-])cc2[nH]1`, the growth with DU-145 prostate was 98.4%; with K-562 leukemia, 88.4%; with MALME-3M melanoma it was 105%; in the test on MDA-MB-231 breast it was 109%; with RXF 393 renal it was 113%; with SF-268 CNS it was 89.7%. Also, the growth is 99.8% in the test on SF-295 CNS; 109% with SF-539 CNS; 106% in the test on UACC-257 melanoma; 108% in the test on M14 melanoma; 91.5% in the test with HCT-15 colon; 113% in the test on HT29 colon. The growth with SNB-75 CNS was 95.7%; with SNB-19 CNS it was 103%; with U251 CNS it was 102%; in the test with PC-3 prostate, 112%; with SK-MEL-5 melanoma, 95.7%; in the test with UACC-62 melanoma, 83.4%.
As for `O=C(Nc1cccc(F)c1)c1cc(=O)[nH]c2cc(Br)ccc12`, the growth in the test on DU-145 prostate was 74.2%; in the test on K-562 leukemia, 21.3%; in the test on MALME-3M melanoma it was 52.8%; with MDA-MB-231 breast, 72.2%; with RXF 393 renal it was 56.1%; with SF-268 CNS it was 60.8%. Further, the growth in the test with SF-295 CNS is 38.9%; with SF-539 CNS, 47.6%; with UACC-257 melanoma, 57%; with M14 melanoma, 29.5%; with HCT-15 colon, 28.6%; in the test on HT29 colon, 9.92% (active). Moreover, the growth is 43.7% with SNB-75 CNS; 54.7% in the test on SNB-19 CNS; 36% in the test with U251 CNS; 43.8% with PC-3 prostate; 32% in the test on SK-MEL-5 melanoma; 34.4% with UACC-62 melanoma. In the test with LOX IMVI melanoma, the growth is 43.1%.
Consider `C=C(C)[C@@H]1CC[C@]2(COCCCN)CC[C@]3(C)[C@H](CC[C@@H]4[C@@](C)(CCCNCCCN)[C@H](C(=C)C)CC[C@]43C)[C@@H]12`, for which the growth in the test with DU-145 prostate is -83.4% [100 µM] (active); with K-562 leukemia it was -34.1% [100 µM] (active); with MALME-3M melanoma it was -58.2% [100 µM] (active); in the test with MDA-MB-231 breast it was -63.8% [100 µM] (active); in the test on RXF 393 renal, -48.6% [100 µM] (active); in the test on SF-268 CNS, -58.7% [100 µM] (active). Also, the growth was -52.7% [100 µM] (active) with SF-295 CNS; -62.2% [100 µM] (active) in the test on SF-539 CNS; -74.1% [100 µM] (active) with UACC-257 melanoma; -35.4% [100 µM] (active) with M14 melanoma; -53.4% [100 µM] (active) in the test with HCT-15 colon; -23.1% [100 µM] (active) in the test on HT29 colon. The growth with SNB-75 CNS was -74.1% [100 µM] (active); in the test with SNB-19 CNS, -60.1% [100 µM] (active); in the test on U251 CNS, -51.5% [100 µM] (active); in the test on PC-3 prostate, -53.9% [100 µM] (active); with SK-MEL-5 melanoma, -55.1% [100 µM] (active); in the test on UACC-62 melanoma, -72.4% [100 µM] (active). The growth in the test on LOX IMVI melanoma is -49.7% [100 µM] (active); in the test on SK-MEL-28 melanoma it was -63.3% [100 µM] (active).
`CC(C)OC(=O)Nc1cc(F)c(F)cc1F`: the growth in the test on DU-145 prostate was 110%; in the test on K-562 leukemia it was 111%; with MALME-3M melanoma, 89.9%; with MDA-MB-231 breast, 103%; in the test on RXF 393 renal, 104%; in the test on SF-268 CNS, 101%. Moreover, the growth is 102% in the test with SF-295 CNS; 96.2% in the test with SF-539 CNS; 94.8% with UACC-257 melanoma; 93.7% with M14 melanoma; 98.1% in the test with HCT-15 colon; 99.3% in the test with HT29 colon. Also, the growth in the test on SNB-75 CNS is 96.3%; in the test on SNB-19 CNS, 102%; in the test on U251 CNS it was 99.3%; with PC-3 prostate it was 99.8%; in the test with SK-MEL-5 melanoma, 102%; in the test on UACC-62 melanoma, 96.6%. The growth in the test on LOX IMVI melanoma is 109%.
